# Experimental data: PubChem BioAssay (NCATS)
# “And” between values parts separate entries of the source, which are not always exact repeats. Identical values can stand only once. Results filed as inconclusive are left out. The source made the active and inactive calls. Unless noted, calls follow the shape of the dose curve; as a rule, active = well fitted inhibition curve with a large enough effect; inconclusive = small, poorly fitted or top-dose-only effect; inactive = no such curve, though single readings can be large or run the other way.
# System: not listed separately
# Test: HTS Assay for Allosteric Antagonists of the Human D2 Dopamine Receptor: Hit Validation in HTRF (AID 624455); also: % is scaled to controls: 0 for no effect and ±100 for the full control effect
# Conditions: Cells stably expressing D1 dopamine receptor, inhibition mode; series mostly up to 46.1 µM; activity, negative = inhibition: at the top concentration
# Summary of the method: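 HTRF read-out; cells stably expressing D1 receptor; hits scored for inhibition of D1-mediated response. Primary screen: calcium flux, force-coupled inducible Hek293 Trex D2 line, antagonism vs EC80 dopamine.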
row,SMILES,"activity, negative = inhibition"
1,CC(C)NC(C)Cc1ccc(I)cc1 (configuration not stated),9.18% (inactive)
2,C[C@@H]1O[C@H](C[N+](C)(C)C)C[C@H]1O,0.708% (inactive)
3,COC(=O)[C@@H](N)CCCN=C(N)N[N+](=O)[O-],-0.66% (inactive)
4,CCCCc1ccc(C(=O)O)nc1,-1.46% (inactive)
5,C=CCN1CC[C@]23CCCCC2[C@H]1Cc1ccc(O)cc13 (some centres not stated),-7.12% (inactive)
6,S=C(NC1CCCCC1)N1CCC(c2cnc[nH]2)CC1,0.201% (inactive)
7,NC(=O)CN1CC(O)CC1=O (configuration not stated),2.98% (inactive)
8,c1ccc(C2(c3ccccc3)CC2C2=NCCN2)cc1 (configuration not stated),1.13% (inactive)
9,CN1C2CCC1CC(OC(=O)c1cc(Cl)cc(Cl)c1)C2 (configuration not stated),-2.41% (inactive)

# System: not listed separately
# Test: qHTS assay for small molecule agonists of the antioxidant response element (ARE) signaling pathway (AID 651741; active = well fitted activation curve with a large enough effect in the signal ratio; the % refers to the signal ratio; also: potency is read from the fitted curve at half-maximal effect; as to activation: % of control where 0% means no effect)
# Conditions: HepG2 ARE-bla reporter, beta-lactamase FRET ratio, 16 h; series mostly up to 96 µM; activation: at the top concentration
# Summary of the method: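 Agonist activity is measured as ARE-driven beta-lactamase expression in a stable HepG2 reporter line, using 16 h compound treatment at 37 C and a FRET substrate fluorescence readout after 2 h.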
SMILES,activation,Potency
O=C(O)C(Cl)Cl,4.33% (inactive),
CC(=O)[O][Hg][c]1ccccc1,,47.3 µM (active)
O=C(O)COc1ccccc1,-2.44% (inactive),
COC(C)(C)CCCC(C)C/C=C/C(C)=C/C(=O)OC(C)C (configuration not stated),,48.6 µM (active) and 66.8 µM (active)
C1CCC(NC2CCCCC2)CC1,,inactive

# System: not listed separately
# Test: qHTS assay for small molecule activators of the p53 signaling pathway (AID 651743; active = well fitted activation curve with a large enough effect in the signal ratio, not every such curve was filed as active; the % refers to the signal ratio; also: % of control where 0% means no effect)
# Conditions: HCT-116 p53RE-bla, beta-lactamase FRET ratio, 16 h; activation: active compounds read high
# Summary of the method: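 A beta-lactamase reporter under p53 response element control, stably carried by HCT-116 cells, reported pathway activation. Test compounds were applied for 16 hours at 37 C, and fluorescence was measured 2 hours after adding the B/G FRET substrate.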
row,SMILES,activation
1,Cc1cc(O)ccc1Cl,-0.548% (inactive)
2,O=C(O)COc1ccccc1,-8.89% (inactive)
3,COC(C)(C)CCCC(C)C/C=C/C(C)=C/C(=O)OC(C)C (configuration not stated),-4.75% (inactive) and -1.61% (inactive)
4,C1CCC(NC2CCCCC2)CC1,-5.71% (inactive) and -0.896% (inactive) and -1.09% (inactive)

# System: not listed separately
# Test: qHTS assay for small molecule activators of the nuclear factor-kappa B (NF-kB) signaling pathway (AID 651749; active = well fitted activation curve with a large enough effect in the signal ratio; the % refers to the signal ratio; also: % of control where 0% means no effect)
# Conditions: NF-kB-bla ME-180 cells, beta-lactamase FRET ratio, 16 h; active compounds read high
# Summary of the method: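 FRET-based beta-lactamase detection in ME-180 cells reports NF-kB response-element-driven transcription following overnight (16 hr) compound treatment.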
row,SMILES,activation
1,Cc1cc(O)ccc1Cl,-0.28% (inactive)
2,CCCCCCCCCCCCCCCC[N+](C)(C)C,1.41% (inactive)
3,O=C(O)COc1ccccc1,-0.0582% (inactive)
4,COC(C)(C)CCCC(C)C/C=C/C(C)=C/C(=O)OC(C)C (configuration not stated),-3.22% (inactive) and 0.402% (inactive)

# System: not listed separately
# Test: qHTS assay for small molecule disruptors of the mitochondrial membrane potential - 5 hr assay (AID 651755; calls by dose curve; also: nearly all actives have a fitted effect of over 40% in size; also: potency is read from the fitted curve at half-maximal effect; as to ratio change, negative = disruption: % is scaled to controls: 0 for no effect and ±100 for the full control effect)
# Conditions: JC-1-type ratio dye; series mostly up to 92.2 µM; ratio change, negative = disruption: at the top concentration
# Summary of the method: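 Membrane-potential dye readout: red aggregate (540 ex/590 em) versus green monomer (490 ex/535 em) fluorescence after 30 min dye loading, following 5 hr compound exposure at 37C of overnight-plated HepG2 cells.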
SMILES,Potency,"ratio change, negative = disruption"
CC(=O)[O][Hg][c]1ccccc1,13.3 µM (active),
CN(C)[C@@H]1C(=O)C(C(N)=O)=C(O)[C@@]2(O)C(=O)C3=C(O)c4c(O)cccc4[C@@](C)(O)[C@H]3[C@H](O)[C@@H]12,,4.9% (inactive)
Cc1cc(O)ccc1Cl,,-18% (inactive)
COC(C)(C)CCCC(C)C/C=C/C(C)=C/C(=O)OC(C)C (configuration not stated),,-0.678% (inactive)

# Target: Tumor necrosis factor (Homo sapiens) (UniProt P01375)
# Test: qHTS assay to identify small molecules that stimulate Tumor Necrosis Factor-alpha (TNF-alpha) secretion (AID 651757; active = well fitted curve in the direction sought with a large enough effect in the signal ratio; the % refers to the signal ratio; also: 0% is about no effect)
# Conditions: Human cells, HTRF 665/615 ratio; series mostly up to 92.2 µM; activation (TNF-alpha secretion): at the top concentration
# Summary of the method: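 THP-1 cells, 3000/well; compound 17 hrs, 37 C; add cryptate/XL665 anti-TNF-alpha antibody pair; 3 hr RT; TR-FRET (HTRF) read of secreted TNF-alpha. Quantitative HTS format.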
# Tumor necrosis factor (Homo sapiens), sequence (P01375 whole entry, looked up): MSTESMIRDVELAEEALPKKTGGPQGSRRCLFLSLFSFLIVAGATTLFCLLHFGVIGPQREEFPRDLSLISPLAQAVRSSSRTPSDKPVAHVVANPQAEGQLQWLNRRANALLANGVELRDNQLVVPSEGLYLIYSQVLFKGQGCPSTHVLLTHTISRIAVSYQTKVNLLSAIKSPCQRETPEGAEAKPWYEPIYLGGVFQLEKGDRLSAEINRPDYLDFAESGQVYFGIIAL
SMILES,activation (TNF-alpha secretion),outcome
O=C(O)C(Cl)Cl,0.0033% (inactive),
CN(C)[C@@H]1C(=O)C(C(N)=O)=C(O)[C@@]2(O)C(=O)C3=C(O)c4c(O)cccc4[C@@](C)(O)[C@H]3[C@H](O)[C@@H]12,3.66% (inactive),
Cc1cc(O)ccc1Cl,0.462% (inactive),
O=C(O)COc1ccccc1,-0.0796% (inactive),
COC(C)(C)CCCC(C)C/C=C/C(C)=C/C(=O)OC(C)C (configuration not stated),0.946% (inactive),
C1CCC(NC2CCCCC2)CC1,,inactive
